Test results published in PubChem BioAssay (NCI).
Compounds without any hit were thinned out: in the full panel of roughly 83,000, 20% have a hit.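 Cells were grown in 96-well plates and exposed to the test compound at a single concentration for 48 hours; results are reported as percent growth, with values below 10 considered active.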 Unmarked numbers belong to inactive results. Calls of active or inactive are those of the source.

Tests used:
Assay in all cases: NCI-60 one-dose screen, 48 h (100 = growth as untreated, 0 = no growth, -100 = all killed)
Details in all cases: 10 µM unless noted
HCT-15 colon = system: HCT-15 colon
HT29 colon = system: HT29 colon
SNB-75 CNS = system: SNB-75 CNS
SNB-19 CNS = system: SNB-19 CNS
U251 CNS = system: U251 CNS
PC-3 prostate = system: PC-3 prostate
SK-MEL-5 melanoma = system: SK-MEL-5 melanoma
UACC-62 melanoma = system: UACC-62 melanoma
LOX IMVI melanoma = system: LOX IMVI melanoma
SK-MEL-28 melanoma = system: SK-MEL-28 melanoma

Row | Compound | growth (HCT-15 colon) | growth (HT29 colon) | growth (SNB-75 CNS) | growth (SNB-19 CNS) [%] | growth (U251 CNS) | growth (PC-3 prostate) | growth (SK-MEL-5 melanoma) | growth (UACC-62 melanoma) | growth (LOX IMVI melanoma) | growth (SK-MEL-28 melanoma)
1 | Cc1ccc(/C=C/CC(=O)Nc2ccc(C(=O)Nc3ccc(F)cc3N)nc2)cn1 | 52.3% | 15.9% | 36.7% | 60 | 44.9% | 42.9% | 20.9% | 21.8% | 24.3% | 25.3%
2 | C#C[C@]1(O)CC[C@H]2[C@@H]3CC=C4c5sc(Nc6cccc(C)n6)nc5CC[C@]4(C)[C@H]3CC[C@@]21C | 15.6% | 37.7% | -23.9% (active) | 18.5 | 6.3% (active) | -1.41% (active) | 3.52% (active) | -20.9% (active) |  | -55% (active)
3 | Cn1cc(-c2nn3cc(-c4ccncc4)nc3s2)c2cc(Cl)ccc21 | 5.44% (active) | 4.2% (active) | 88.6% | 83 | 56.6% | 14.6% | 55.7% | 54.5% | 39.4% | 88.1%
4 | O=C1c2c(c3c4cccnc4[nH]c3c3ccc4ccccc4c23)C(=O)N1CCN1CCNCC1 | 3.44% (active) | 57.9% | 84% | 76.3 | 56.2% | 66.8% | 91.7% | 79.6% |  | 108%
5 | COc1ccc(Cn2cc3c(c2-c2ccccc2)CCCc2cnoc2-3)cc1[N+](=O)[O-] | 27.3% | 40.8% | 55.8% | 75.6 | 77.5% | 69.5% | 71.5% | 52.1% | 87.8% | 76.9%
6 | O=C1c2c(c3c4cc(Br)ccc4[nH]c3c3ccc4ccccc4c23)C(=O)N1CCN1CCCCC1 | -60% (active) | 10.3% | 49.6% | 37.7 | -10.9% (active) | 65% | 68.3% | 59.5% |  | 93.5%
7 | Cc1nn(-c2ccc(Br)cc2)c2nc(CCl)[nH]c(=O)c12 | 103% | 104% | 99.7% | 97.1 | 98.5% | 96.4% | 102% | 95.1% | -9.8% (active) | 103%
8 | O=C1Nc2ccc(Br)cc2/C1=N\c1nnc(-c2ccc(Cl)cc2)o1 | 24.2% | 32.5% | 46.8% | 72 | 60.5% | 80.1% | 77.2% | 60.1% |  | 70.8%
9 | COc1cc([C@H]2OC[C@H]3[C@@H]2CO[C@@H]3c2ccc(O)c(OC)c2)ccc1O | 88.4% | 92.8% | 87.9% | 104 | 97% | 82.6% | 57.3% | 91% | 9.99% (active) | 93.5%
10 | COc1ccc2c(c1)c(-c1nn3c(=O)cc(-c4ccccc4)nc3s1)cn2C | 34.7% | 10.5% | 14.9% | 39.1 | 26.8% | 32.4% | 38.7% | 24.2% | 37.9% | 51.5%
11 | COc1ccc2c(C3=C(c4cn(C)c5ccccc45)C(=O)NC3=O)coc2c1 | 20% | 6.25% (active) | 17.6% | 37.9 |  | 21.9% | 42.4% | 29.5% | 34.8% | 65.2%
12 | CC(C)C(=O)Nc1ccc(-c2nc(-c3cccc(O)c3)c(-c3ccnc(Br)c3)[nH]2)cc1 | 65.6% | 41% | 4.68% (active) | 47 |  | 29.7% | 42.7% | 31.8% | 38.4% | 50.3%
13 | COC(=O)c1nc(-c2ccc(C)cc2)oc1S(=O)(=O)N1CCN(c2oc(-c3ccccc3)nc2C#N)CC1 | 98.6% | 111% | 100% | 94.6 |  | 99% | 100% | 92% | 89.7% | 99.6%
